This is an account of results in PubChem BioAssay (NCI).

The structures appear in SMILES notation. Compounds without any hit were thinned out: in the full panel of roughly 79,000, 15% have a hit. A number with no mark means an inactive call. Calls of active or inactive are those of the source. Rule as the data show it: active = growth inhibition above about 70%; inactive = the rest.

Assay [1] is described as follows: NCI Yeast Anticancer Drug Screen. Data for the rad50 strain (AID 155).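 Also: 0% = growth of vehicle-only cultures of the same strain.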 To be noted: S. cerevisiae rad50 strain growth inhibition, hits give high values. In outline: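 A DNA repair-deficient yeast mutant serves as the test organism; compound-induced growth inhibition is calculated against vehicle-treated cells.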
A short description of assay [2]: NCI Yeast Anticancer Drug Screen. Data for the mec2-1 strain (AID 157). To be noted: S. cerevisiae mec2-1 strain, hits give high values. The gist of the method: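 Compounds were applied to mec2-1 yeast cells. Their growth was then compared with that of vehicle-treated cultures to give growth inhibition.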
The nature of assay [3]: NCI Yeast Anticancer Drug Screen. Data for the sgs1 mgt1 strain (AID 161).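 Also: 0% = growth of cultures given vehicle only.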 To be noted: S. cerevisiae sgs1 mgt1 strain, hits give high values. The gist of the method:
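Compounds are added to genetically altered yeast, and growth is compared with cultures given vehicle alone to give percent inhibition.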

Assay [4] can be described thus: NCI Yeast Anticancer Drug Screen. Data for the cln2 rad14 strain (AID 165).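 Also: 0% = growth equal to vehicle treated cultures.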 To be noted: S. cerevisiae cln2 rad14 strain, hits give high values. In outline: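 Strain: cln2 rad14 yeast, altered in cell cycle control and DNA damage repair. Read-out: growth inhibition vs vehicle.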
A short description of assay [5]: NCI Yeast Anticancer Drug Screen. Data for the bub3 strain (AID 167). To be noted: S. cerevisiae bub3 mutant strain, hits give high values. The gist of the method: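 Inhibition values come from growth of compound-treated mutant yeast normalised to vehicle-treated controls.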
Assay [6] is described as follows: NCI Yeast Anticancer Drug Screen. Data for the mlh1 rad18 strain (AID 175). To be noted: S. cerevisiae mlh1 rad18 strain growth inhibition, hits give high values. In outline:
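A repair-deficient yeast strain is exposed to test compound, and growth is scored relative to vehicle-treated controls.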

The mark [7] stands for this setting: at 5.0 µM (retest, dose inferred, filed as 0.5).
The mark [8] stands for this setting: at 50.0 µM (retest, dose inferred, filed as 5.0).

Consider `O=C(N/C(=C\c1ccc(/C=C(\NC(=O)c2ccccc2)c2nc3ccccc3s2)cc1)c1nc2ccccc2s1)c1ccccc1`, for which the growth inhibition in assay [1] (setting [7]) was 57%; in assay [1] (setting [8]), 57%; in assay [1] (at 50.0 µM), 85.1% (active); in assay [2] (setting [7]), 32%; in assay [2] (setting [8]), 32%; in assay [2] (at 50.0 µM), 87.5% (active). The growth inhibition in assay [3] (setting [7]) is 42%; in assay [3] (setting [8]), 42%; in assay [3] (at 50.0 µM), 85.6% (active); in assay [4] (setting [7]), 38%; in assay [4] (setting [8]), 38%; in assay [4] (at 50.0 µM), 84.7% (active). Besides, the growth inhibition was 60% in assay [5] (setting [7]); 60% in assay [5] (setting [8]); 85.5% (active) in assay [5] (at 50.0 µM); 28% in assay [6] (setting [7]); 28% in assay [6] (setting [8]); 83.8% (active) in assay [6] (at 50.0 µM).

`c1ccc([CH2][Sn]([CH2]c2ccccc2)([S]c2cccc3cccnc23)[S]c2cccc3cccnc23)cc1`: the growth inhibition is 67% in assay [1] (setting [7]); 24% in assay [1] (setting [8]); 94.2% (active) in assay [1] (at 50.0 µM); 61% in assay [2] (setting [7]); 18% in assay [2] (setting [8]); 92.5% (active) in assay [2] (at 50.0 µM). Further, the growth inhibition was 65% in assay [3] (setting [7]); 59% in assay [3] (setting [8]); 89.6% (active) in assay [3] (at 50.0 µM); 17% in assay [4] (setting [7]); -5% in assay [4] (setting [8]); 84.5% (active) in assay [4] (at 50.0 µM). Further, the growth inhibition was 61% in assay [5] (setting [7]); 30% in assay [5] (setting [8]); 93% (active) in assay [5] (at 50.0 µM); 46% in assay [6] (setting [7]); 16% in assay [6] (setting [8]); 93.5% (active) in assay [6] (at 50.0 µM).

`COc1ccc(C2=NN(c3ccccc3)C[N+](c3ccc(OC)cc3)=N2)cc1`: the growth inhibition was 22% in assay [1] (setting [7]); 72% (active) in assay [1] (setting [8]); 96.5% (active) in assay [1] (at 50.0 µM); -7% in assay [2] (setting [7]); 51% in assay [2] (setting [8]); 97.5% (active) in assay [2] (at 50.0 µM). For the same molecule, the growth inhibition in assay [3] (setting [7]) is 9%; in assay [3] (setting [8]), 48%; in assay [3] (at 50.0 µM) it was 97.7% (active); in assay [4] (setting [7]) it was 10%; in assay [4] (setting [8]), 96% (active); in assay [4] (at 50.0 µM), 96.4% (active). Moreover, the growth inhibition is -10% in assay [5] (setting [7]); 99% (active) in assay [5] (setting [8]); 97.7% (active) in assay [5] (at 50.0 µM); 6% in assay [6] (setting [7]); 84% (active) in assay [6] (setting [8]); 96.8% (active) in assay [6] (at 50.0 µM).

For the molecule `CC(C)Sc1nc(NC(=O)N(CCCl)N=O)cc(=O)[nH]1`, the growth inhibition in assay [1] (setting [7]) was -12%; in assay [1] (setting [8]), 26%; in assay [1] (at 50.0 µM) it was 13.8%; in assay [2] (setting [7]) it was -4%; in assay [2] (setting [8]), 9%; in assay [2] (at 50.0 µM) it was -2%. Further, the growth inhibition in assay [3] (setting [7]) was -12%; in assay [3] (setting [8]), 23%; in assay [3] (at 50.0 µM), 20.4%; in assay [4] (setting [7]), 8%; in assay [4] (setting [8]), 12%; in assay [4] (at 50.0 µM), 5.7%. The growth inhibition was -1% in assay [5] (setting [7]); 7% in assay [5] (setting [8]); 13.2% in assay [5] (at 50.0 µM); 2% in assay [6] (setting [7]); 74% (active) in assay [6] (setting [8]); 23.8% in assay [6] (at 50.0 µM).

For `O=C(O)c1ccccc1NC(c1ccccc1)c1ccc2cccnc2c1O` (stereo not given), the growth inhibition in assay [1] (setting [7]) was -15%; in assay [1] (setting [8]), 94% (active); in assay [1] (at 50.0 µM) it was 96.8% (active); in assay [2] (setting [7]) it was -3%; in assay [2] (setting [8]), 91% (active); in assay [2] (at 50.0 µM) it was 93% (active). The growth inhibition was 0% in assay [3] (setting [7]); 87% (active) in assay [3] (setting [8]); 96.8% (active) in assay [3] (at 50.0 µM); -39% in assay [4] (setting [7]); 88% (active) in assay [4] (setting [8]); 93.3% (active) in assay [4] (at 50.0 µM). The growth inhibition in assay [5] (setting [7]) was -17%; in assay [5] (setting [8]), 95% (active); in assay [5] (at 50.0 µM), 93.7% (active); in assay [6] (setting [7]) it was -14%; in assay [6] (setting [8]), 96% (active); in assay [6] (at 50.0 µM), 93.5% (active).

With `CCCCCCCCCCCCNCCNCCN`, the growth inhibition was 99% (active) in assay [1] (setting [7]); 95% (active) in assay [1] (setting [8]); 86.7% (active) in assay [1] (at 50.0 µM); 99% (active) in assay [2] (setting [7]); 100% (active) in assay [2] (setting [8]); 89.7% (active) in assay [2] (at 50.0 µM). For the same molecule, the growth inhibition was 25% in assay [3] (setting [7]); 96% (active) in assay [3] (setting [8]); 91% (active) in assay [3] (at 50.0 µM); 84% (active) in assay [4] (setting [7]); 97% (active) in assay [4] (setting [8]); 85.6% (active) in assay [4] (at 50.0 µM). Further, the growth inhibition in assay [5] (setting [7]) is 61%; in assay [5] (setting [8]), 96% (active); in assay [5] (at 50.0 µM), 89% (active); in assay [6] (setting [7]), 100% (active); in assay [6] (setting [8]) it was 100% (active); in assay [6] (at 50.0 µM), 86.6% (active).

In the case of `O=S(=O)(Nc1ccc2ccc3cccc4ccc1c2c34)c1ccccc1`, the growth inhibition in assay [1] (setting [7]) is 7%; in assay [1] (setting [8]), 25%; in assay [1] (at 50.0 µM), 57.6%; in assay [2] (setting [7]) it was 3%; in assay [2] (setting [8]), 12%; in assay [2] (at 50.0 µM), 34.9%. Besides, the growth inhibition in assay [3] (setting [7]) is 6%; in assay [3] (setting [8]) it was 45%; in assay [3] (at 50.0 µM) it was 62.2%; in assay [4] (setting [7]), -8%; in assay [4] (setting [8]), -7%; in assay [4] (at 50.0 µM) it was 17.6%. For the same molecule, the growth inhibition was -4% in assay [5] (setting [7]); 19% in assay [5] (setting [8]); 56.9% in assay [5] (at 50.0 µM); 6% in assay [6] (setting [7]); 55% in assay [6] (setting [8]); 71.2% (active) in assay [6] (at 50.0 µM).

As for `[Cl][Pt+2][Cl].[NH-]CC1(C[NH-])CCCC1`, the growth inhibition in assay [1] (setting [7]) is 28%; in assay [1] (setting [8]), 40%; in assay [1] (at 50.0 µM), 0.2%; in assay [2] (setting [7]), 14%; in assay [2] (setting [8]), 19%; in assay [2] (at 50.0 µM), 0.9%. In addition, the growth inhibition is 26% in assay [3] (setting [7]); 39% in assay [3] (setting [8]); -26.1% in assay [3] (at 50.0 µM); 7% in assay [4] (setting [7]); 30% in assay [4] (setting [8]); -3.1% in assay [4] (at 50.0 µM). The growth inhibition was 19% in assay [5] (setting [7]); 34% in assay [5] (setting [8]); -19.2% in assay [5] (at 50.0 µM); 26% in assay [6] (setting [7]); 72% (active) in assay [6] (setting [8]); -30% in assay [6] (at 50.0 µM).

Regarding `CCC(C)COC(=O)c1ccc([N+](=O)[O-])cc1` (stereo not given), the growth inhibition in assay [1] (setting [7]) was -4%; in assay [1] (setting [8]) it was 10%; in assay [1] (at 50.0 µM), 50%; in assay [2] (setting [7]), -4%; in assay [2] (setting [8]) it was 2%; in assay [2] (at 50.0 µM), 16.4%. Moreover, the growth inhibition was -1% in assay [3] (setting [7]); 7% in assay [3] (setting [8]); 72.8% (active) in assay [3] (at 50.0 µM); -3% in assay [4] (setting [7]); -9% in assay [4] (setting [8]); -2.15% in assay [4] (at 50.0 µM). Besides, the growth inhibition was -6% in assay [5] (setting [7]); -6% in assay [5] (setting [8]); 80.2% (active) in assay [5] (at 50.0 µM); -4% in assay [6] (setting [7]); 5% in assay [6] (setting [8]); 89.3% (active) in assay [6] (at 50.0 µM).

`O=C(c1ccc(Cl)cc1)C1N=NCC1c1ccccc1` (stereo not given): the growth inhibition in assay [1] (setting [7]) was 3%; in assay [1] (setting [8]), 33%; in assay [1] (at 50.0 µM), -2.2%; in assay [2] (setting [7]) it was 9%; in assay [2] (setting [8]), 52%; in assay [2] (at 50.0 µM), 22.8%. The growth inhibition is 4% in assay [3] (setting [7]); 50% in assay [3] (setting [8]); 29.2% in assay [3] (at 50.0 µM); 4% in assay [4] (setting [7]); 59% in assay [4] (setting [8]); 12.8% in assay [4] (at 50.0 µM). Besides, the growth inhibition was 4% in assay [5] (setting [7]); 85% (active) in assay [5] (setting [8]); 87% (active) in assay [5] (at 50.0 µM); -8% in assay [6] (setting [7]); 53% in assay [6] (setting [8]); 43% in assay [6] (at 50.0 µM).
